± gives the standard deviation.
Key:
Conditions in all cases: modulator concentration 10 µM
[1] = tested on: RAW-Dual (murine macrophage reporter line); assay: NF-kB reporter (SEAP) activity fold change vs agonist alone; higher = enhanced NF-kB activity
How it was run: (§1)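 RAW-Dual murine macrophage reporter cells were seeded at 50 000 per well in 384-well plates and pre-incubated 1 hour at 37 °C with compound pin-transferred to 10 μM final. After 1 hour, a PRR agonist was added and cells incubated overnight. Supernatant NF-κB (SEAP, QUANTI-Blue, 620 nm absorbance) and IRF (Lucia luciferase, QUANTI-Luc, luminescence) signals were divided by the mean agonist-only control on the same plate to give fold change. Two replicate plates were averaged, with errors by propagation.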

[2] = tested on: RAW-Dual (murine macrophage reporter line); assay: IRF reporter (Lucia luciferase) activity fold change vs agonist alone; higher = enhanced IRF activity
How it was run: as §1

[3] = tested on: RAW-Dual (murine macrophage reporter line); assay: viability score (confluency relative to resting cells, overnight) (fraction); higher = more viable, active = viable (0.7 or more)
How it was run: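 RAW-Dual macrophages in 384-well plates were treated overnight with compound at 10 μM final. IncuCyte imaging recorded confluency, and IncuCyte software built two confluency masks across every imaged well. The viability score expresses confluency relative to resting cells and was judged against a cutoff, which a compound met only if both masks exceeded 70% of resting cells.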

[4] = agonist: CpG ODN 1826 0.5 ug/mL

Row | SMILES | NF-kB reporter [1, 4] | NF-kB reporter ([1]; agonist: LPS 0.1 ug/mL) | NF-kB reporter ([1]; agonist: MPLA […]) | IRF reporter ([2]; agonist: 3'3'-cGAMP 10 ug/mL) | IRF reporter ([2]; agonist: LPS 0.1 ug/mL) | IRF reporter ([2]; agonist: MPLA […]) | viability score [3]
1 | Fc1ccc(CN2CCc3c([nH]c4ccccc34)C2)c(F)c1 | 0.636 ± 0.051 | 0.378 ± 0.05 | 0.62 ± 0.082 | 0.909 ± 0.029 | 1.32 ± 0.2 | 1.21 ± 0.16 | 0.212 (inactive)
2 | CC1CC(=O)C2=C(C1)OC(N)=C(C#N)C2c1ccc(Cl)cc1 (centres undefined) | 0.905 ± 0.093 | 1.06 ± 0.075 | 0.928 ± 0.042 | 0.721 ± 0.03 | 1 ± 0.07 | 0.909 ± 0.13 | 0.992 (active)
3 | CCN(CC)C(=O)Nc1ccc(OCC(O)CNC(C)(C)C)c(C(C)=O)c1 (centres undefined) [Prestw-1132] | 1.41 ± 0.08 | 1.01 ± 0.062 | 1.16 ± 0.079 | 0.979 ± 0.059 | 1.44 ± 0.15 | 1.29 ± 0.12 | 0.997 (active)
4 | CCOC(=O)Nc1ccc(NCc2ccc(F)cc2)nc1N.O=C(O)/C=C/C(=O)O | 1.21 ± 0.16 | 1.3 ± 0.34 | 0.885 ± 0.05 | 0.678 ± 0.043 | 1.3 ± 0.23 | 1.12 ± 0.09 | 0.977 (active)
5 | Cc1ccccc1C(=O)N1CC(S(=O)(=O)CC(C)C)C1 | 0.961 ± 0.082 | 0.907 ± 0.076 | 0.854 ± 0.052 | 1.04 ± 0.071 | 1.04 ± 0.13 | 0.899 ± 0.38 | 1.02 (active)
6 | Cc1ccccc1CNC(=O)CN(c1cccc(C(F)(F)F)c1)S(C)(=O)=O | 1.11 ± 0.097 | 1.07 ± 0.11 | 1.03 ± 0.041 | 0.956 ± 0.095 | 1.11 ± 0.13 | 1.03 ± 0.24 | 1 (active)
7 | CC(O)c1cn(-c2cccc(C(F)(F)F)c2)nn1 (centres undefined) | 1.05 ± 0.35 | 1.16 ± 0.072 | 1.04 ± 0.078 | 0.861 ± 0.038 | 1.15 ± 0.12 | 1.23 ± 0.17 | 1 (active)
8 | O=C(/C=C/c1cccc(S(=O)(=O)Nc2ccccc2)c1)NO | 2.21 ± 0.11 | 1.73 ± 0.14 | 2.67 ± 0.12 | 0.0696 ± 0.0082 | 0.285 ± 0.017 | 0.404 ± 0.12 | 0.0713 (inactive)
9 | Cc1cc(=O)n2c(-c3cccc(NC(=O)c4ccc(C(F)(F)F)cc4)c3)csc2n1 | 0.824 ± 0.044 | 1.12 ± 0.09 | 1.68 ± 0.46 | 0.731 ± 0.035 | 1.28 ± 0.21 | 1.5 ± 0.44 | 0.99 (active)
10 | O=C(Cc1ccc(Cl)cc1)Nc1ccc2oc(-c3c(F)c(F)c(F)c(F)c3F)nc2c1 | 0.931 ± 0.097 | 0.882 ± 0.12 | 0.696 ± 0.059 | 0.698 ± 0.028 | 1.32 ± 0.12 | 1.07 ± 0.11 | 1.01 (active)
11 | O=C1CCCc2[nH]ccc21 | 1.03 ± 0.12 | 1.03 ± 0.11 | 1.01 ± 0.092 | 1.02 ± 0.084 | 1.04 ± 0.094 | 0.998 ± 0.21 | 0.999 (active)
12 | Nc1ccn([C@@H]2O[C@H](CO)[C@@H](O)[C@@H]2O)c(=O)n1 | 1.36 ± 0.27 | 1.38 ± 0.13 | 1.38 ± 0.19 | 0.687 ± 0.025 | 1.08 ± 0.16 | 1.14 ± 0.12 | 0.35 (inactive)

From the supplement of paper PMC10646978
